Pf growth 48h: P. falciparum growth inhibition at 48 hours (one generation); P. falciparum luciferase growth in erythrocytes, 48 h; Potency, µM (doses to about 28.7 µM), for inactives: at the top dose activity change, negative = inhibition, actives largely listed as inhibitors; 5.9% of 310,000 active; note: potency is the fitted concentration of half-maximal effect; % is set by controls: 0 for no effect and ±100 for the full control effect
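Parasite viability was followed by luminescence of a genomically integrated firefly luciferase. Cultures held 0.1% parasitemia at 2% hematocrit (final), incubated under 5% CO2 at 37 C.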
Shiga toxin inh: inhibitors of Shiga toxin in Vero cells. Vero cells, Shiga toxin protein synthesis inhibition reporter. inhibition, % at 38.7 µM. 9.2% of 290,000 active; in the data active = inhibition mostly above about 28%, no sharp cut-off; inactive = mostly below about 43%; note: 0% is about no effect
CHX counter: counter-screen hit for Shiga toxin inhibitors, cycloheximide; cell reporter, cycloheximide protein synthesis inhibition counterscreen; max response, %; 12% of 300,000 active; AID 2314; in the data active = max response mostly above about 13%, no sharp cut-off; inactive = mostly below about 14%; note: read at 38.3 µM for the half of the compounds with a filed dose; 0% is about no effect
Pf growth 96h: P. falciparum growth inhibition at 96 hours; Potency, µM (highest dose often 28.7 µM), without a hit: top-dose activity change, negative = inhibition, hits mostly inhibitors; AID 504834; P. falciparum luciferase reporter growth, 96 h; 6.9% of 320,000 active; note: potency is the fitted concentration of half-maximal effect; % is set by controls: 0 for no effect and ±100 for the full control effect
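Two-generation exposure (96 h) targets delayed-death phenotype. Reporter parasites carrying integrated firefly luciferase, in red cells at 2% hematocrit and 0.05% parasitemia final, kept at 37 C, 5% CO2; luminescence loss indicates inhibition.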
An asterisk follows results filed as active; ? = inconclusive; . = no result given; + = active, no number. An excerpt weighted towards active compounds, which were near 21% of everything screened. Unless noted, calls come from the whole dose curve; as a rule, active = well fitted inhibition curve with a large enough effect; inconclusive = small, poorly fitted or top-dose-only effect, or another doubt; inactive = no such curve, though single readings can be large or run the other way.

SMILES | Pf growth 48h | Shiga toxin inh | CHX counter | Pf growth 96h
CCC(C)NC(=O)CSc1nc2cc3c(cc2c(=O)n1Cc1ccc(C(=O)NCCc2ccc(OC)c(OC)c2)cc1)OCO3 (stereo not drawn) | . | 7 | 6 | .
C/C(=N\NC(=O)c1cc(-c2cccnc2)nc2ccccc12)c1ccccc1O | 6.6µM* | 17 | 11* | ?
Cc1ccc(NS(=O)(=O)c2cc(-c3cc(C)no3)ccc2C(C)C)nc1 | -7% | -1 | 11 | -29%
O=C(Cn1cnc2sc3c(c2c1=O)CCCC3)NCC(=O)Nc1ccc(F)cc1F | -15% | -11 | 1 | 17%
CC(=O)NCCn1c(SCC(=O)NCCC2=CCCCC2)nc2ccccc2c1=O | -14% | -10 | 2 | 59%
O=C(NCCCNCCCNC(=O)c1ccccn1)c1ccccn1 | 16% | 27 | -3 | -16%
O=C(COc1cccnc1[N+](=O)[O-])c1ccc(Cl)s1 | -31% | 29 | 18* | -5%
CC(=O)c1ccc(NS(=O)(=O)c2ccc(N/C=C/C(=O)c3ccc(F)cc3)cc2)cc1 | ? | 81* | 53* | ?
Cn1cc(SCC(=O)N2CCOCC2)c2ccccc21 | 53% | 93* | 22* | 11%
CNC(=O)NC(=O)Cn1cnc2sc(-c3ccccc3)cc2c1=O | 36% | 22 | -3 | 68%
O=C(NC1CCCCCCC1)c1c(O)c2ccccc2[nH]c1=O | ? | 47* | 16* | ?
CCOC(=O)c1csc(COc2ccc(OC)cc2)n1 | 189% | 122* | 61* | 0%
CS(=O)(=O)N(Cc1ccccc1)c1ccc(C(=O)N2CCN(c3cccc(Cl)c3)CC2)cc1 | ? | 42 | 22* | .
Cc1ccc(SCCSc2nc(C)cc(=O)[nH]2)cc1 | -2% | . | 40* | -14%
O/N=C(/c1ccc(F)cc1)C1CC1c1c(F)cccc1Cl (stereo not drawn) | -20% | -16 | -1 | 32%
NC(=O)NC(=O)COC(=O)c1cccnc1Nc1ccccc1F | 37% | 7 | 11 | 38%
CCOC(=O)N1CCN(S(=O)(=O)N2CCCC(C(=O)NCc3ccccc3Cl)C2)CC1 (stereo not drawn) | 6% | -9 | -6 | 12µM*
COc1cc2c(cc1OC)C(COc1ccccc1OC)N(C(=O)C(C)(C)C)CC2 (stereo not drawn) | 12µM* | 22 | 15 | -2%
CCc1cc2cccc(C)c2nc1SCC(=O)c1ccc(NC(C)=O)cc1 | ? | 1 | -4 | ?
COc1ccc(CCn2c(=O)[nH]c3cc(C(=O)NCCc4ccccc4)ccc3c2=O)cc1OC | 43% | 25* | 25* | 38%
CN(c1ccccc1)S(=O)(=O)c1ccc(C(=O)NNC(=O)c2ccccc2F)cc1 | 11% | . | . | ?
COc1ccc(C(=O)NNC(=O)Cc2ccc(Cl)cc2)cc1 | 3% | -9 | -1 | ?
O=C(/C=C/c1c(Cl)cccc1Cl)N1CCOCC1 | 12% | . | 15 | 2%
COc1ccc(NC(=S)N2CCN(Cc3ccco3)CC2)c(OC)c1 | 10% | -6 | -1 | ?
Cc1cc2nsnc2c(S(=O)(=O)N2CCN(C)CC2)c1C | -6% | -7 | -4 | 6%
SMILES | Pf growth 48h | Shiga toxin inh | CHX counter | Pf growth 96h
COc1ccc(NC(=O)C2CCN(S(=O)(=O)c3ccc4c(c3)CC(C)N4C(C)=O)CC2)c(OC)c1 (stereo not drawn) | ? | -14 | -1 | ?
O=C(NCCOC(=O)c1c(F)cccc1Cl)c1c(F)cccc1Cl | ? | -13 | -5 | ?
COc1cc(C(C)=O)ccc1COc1ccc(C(=O)O)cc1OC | -15% | 10 | -1 | 29%
COc1ccc(OC)c(CCNC(=O)CCc2nnc3ccc(N4CCOCC4)nn23)c1 | -7% | -5 | 12 | ?
O=C1C=C(c2ccc3c(c2)OCO3)C[C@@H](c2ccc(Cl)cc2)C1 | 57% | . | . | 45%
CCc1ccc(NC(=S)Nc2cccc3cnccc23)cc1 | ? | 65* | 36* | ?
O=C(CSc1ccccn1)N/N=C/c1c[nH]c2ccccc12 | 10% | -1 | 14* | ?
COC(=O)c1cc(S(=O)(=O)N2CCN(c3ccc(C(C)=O)cc3)CC2)cn1C | -9% | 32 | 14 | 15%
Cc1cc(NC(=O)c2ccc(C)s2)n(-c2nc3ccccc3[nH]2)n1 | -108% | 33* | 11 | ?
O=C(Nc1ccc([N+](=O)[O-])cc1)c1cc(-c2ccccn2)nc2c(Cl)cccc12 | 18% | -5 | -2 | 15µM*
CN(CC(=O)Nc1ccc(F)c(F)c1F)C(=O)C1CCC1 | -14% | . | . | 17%
COc1ccc(N2CCN(C(=O)c3sc4ncn(CC(=O)N5CCCCC5C)c(=O)c4c3C)CC2)cc1 (stereo not drawn) | -9% | -4 | -4 | ?
Brc1ccc(-c2csc(/N=C/N3CCOCC3)n2)cc1 | 75% | 49 | 36* | 66%
Cc1ccc(C(=O)NNc2ncnc3c2cnn3C)cc1 | 23% | 17 | 2 | 54%
Cc1nc2cc(NC(=O)Nc3ccc(N4CCOCC4)cc3)ccc2n1C | -4% | -6 | 0 | .
C[C@@H]1CC=C[C@H]2[C@H]1C(=O)N(Cc1ccccc1)[C@H]2c1ccc(F)c(-c2ccc(N(C)C)cc2)c1 | ? | 35 | -2 | 12µM*
O=[N+]([O-])c1cc(C(F)(F)F)ccc1NC1CCN(Cc2ccccc2)CC1 | 7.4µM* | -6 | 1 | 6%
Cc1ccc(NC(=S)N2CCSC2c2cccs2)cc1 (stereo not drawn) | 13% | 132* | 29* | 13%
NC(=O)c1sc2nc(-c3cccnc3)ccc2c1N | 36% | 32* | 22* | -18%
Cc1oc2cc(Br)c(O)c(Br)c2c1-c1ccccc1 | -1% | 59* | 18* | 23%
Cc1cc(OC(=O)N(C)C)nn1C(=O)N(C)C | . | -5 | -7 | .
CN(CC(=O)Nc1ccccc1Br)C(=O)CCCSc1nc2ccccc2[nH]1 | -19% | . | . | ?
CCOC(=O)c1c(NC(=O)C(NCCN(C)C)c2ccccc2)sc2c1CCCC2 (stereo not drawn) | 9.3µM* | -15 | -4 | ?
COc1cc2nc(NCCCN3CCN(C)CC3)n3nc(-c4ccccc4)nc3c2cc1OC | . | -3 | 6 | .
CCCC(=O)Nc1ccc(NCc2ccc(C)s2)cc1 | ? | 29 | + | ?
CCN(CC)CCC(c1ccc2c(c1)OCO2)c1c(O)cc(OC)cc1OC (stereo not drawn) | 1.5µM* | 14 | 1 | 2.9µM*
CC(=O)NCCC1CCCCN1C(=O)c1cc(COc2cc(C)ccc2C)on1 (stereo not drawn) | 25% | 101* | 45* | 28%
Cc1cn(CC(=O)c2ccccc2)c2ccccc12 | ? | 0 | 12 | -2%
Cn1c(SCC(=O)c2ccccc2)nnc1-c1cccnc1 | ? | 67* | 54* | 14%

Compound activity as filed in PubChem BioAssay.
